Data on eight targets can be found in the supplement of paper PMC10849652.

The full data set covers some 7,900 targets. This sample favours those with a hit. About 0.6% of all pairs of compound and target were hits. Values without a mark were called inactive.

Holding throughout (assay): log2 fold change, soluble protein after heating vs DMSO (PISA); higher = thermal stabilisation; K562 cells, 10 uM, 30 min; active = over 0.2 and 3.5 SD of the protein, either way, in both replicates (recomputed)
Compound in test [1]: COC1=CC=C(C=C1)CN2C=CC3=C2C=C(C=C3)C(=O)NO
In outline:
(§1)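 Quantification of soluble protein used TMTpro 16plex LC-MS/MS, with channel sums equalised. Samples were the supernatant after 21,000xg for 90 min of pooled aliquots from K562 cells (2×10^6 cells/mL) treated with 10 μM compound for 30 min, heated for 3 min over 48°C-58°C, and extracted in PBS with 0.5% NP-40 at 4°C. Values, from duplicates, describe thermal stability against control samples on a log2 fold-change scale.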

Compound in test [2]: CO[C@H]1C[C@@H]2CC[C@@H](C)[C@@](O)(O2)C(=O)C(=O)N2CCCC[C@H]2C(=O)O[C@H]([C@H](C)C[C@@H]2CC[C@H](n3cnnn3)[C@H](OC)C2)CC(=O)[C@H](C)/C=C(\C)[C@@H](O)[C@@H](OC)C(=O)[C@H](C)C[C@H](C)/C=C/C=C/C=C/1C [zotarolimus]
In outline: as §1

Compound in test [3]: COc1cc(Nc2ncc3c(n2)-c2ccc(Cl)cc2C(c2c(F)cccc2OC)=NC3)ccc1C(=O)O [alisertib]
In outline:
as §1

Compound in test [4]: COc1cc2ncnc(Nc3ccc(F)c(Cl)c3)c2cc1OCCCN1CCOCC1 [gefitinib]
In outline:
as §1

Compound in test [5]: COc1cccc2cc(-c3nc([C@H]4CC[C@H](C(=O)O)CC4)n4ncnc(N)c34)[nH]c12
Summed up:
as §1

Compound in test [6]: CS(=O)(=O)N1CCN(Cc2cc3nc(-c4cccc5[nH]ncc45)nc(N4CCOCC4)c3s2)CC1 [pictilisib]
In outline:
as §1

Compound in test [7]: C[C@@H](Oc1cc(-c2cnn(C3CCNCC3)c2)cnc1N)c1c(Cl)ccc(F)c1Cl [crizotinib]
In outline:
as §1

Compound in test [8]: C[C@@H]1COCCN1C2=NC(=NC(=C2)C3(CC3)S(=O)(=O)C)C4=C5C=CNC5=CC=C4
Summed up: as §1

Compound in test [9]: C[C@H](C1=CC=C(C=C1)C(=O)NC2=C3C=CNC3=NC=C2)N
Summed up:
as §1

Compound in test [10]: C[C@H](Nc1ncnc2nc[nH]c12)c1cc2cccc(Cl)c2c(=O)n1-c1ccccc1 [duvelisib]
Summed up:
as §1

Compound in test [11]: Cc1cc(Nc2cc(CN3CCOCC3)c3nc(C)c(Cc4ccc(Cl)cc4F)n3n2)n[nH]1 [gandotinib]
In outline:
as §1

Compound in test [12]: Cc1cc(Nc2cc(N3CCN(C)CC3)nc(Sc3ccc(NC(=O)C4CC4)cc3)n2)n[nH]1 [tozasertib]
Summed up: as §1

Compound in test [13]: Cc1cc(SCc2sc(-c3ccc(C(F)(F)F)cc3)nc2C)ccc1OCC(=O)O
In outline: as §1

Compound in test [14]: Cc1ccc(-n2nc(C(C)(C)C)cc2NC(=O)Nc2ccc(OCCN3CCOCC3)c3ccccc23)cc1 [doramapimod]
Summed up: as §1

Compound in test [15]: Cc1ccc(C(=O)N(CCCN)[C@@H](c2nc3cc(Cl)ccc3c(=O)n2Cc2ccccc2)C(C)C)cc1 [ispinesib]
In outline:
as §1

Compound in test [16]: CON(C)C(=O)N1N=C(c2cc(F)ccc2F)S[C@@]1(CCCN)c1ccccc1 [filanesib]
Summed up: as §1

Compound in test [17]: CS(=O)(=O)c1ccc(-c2cnc(N)c(C(=O)Nc3ccccc3)n2)cc1
In outline:
as §1

Compound in test [18]: COc1cc(C(=O)O)ccc1NC(=O)[C@@H]1N[C@@H](CC(C)(C)C)[C@](C#N)(c2ccc(Cl)cc2F)[C@H]1c1cccc(Cl)c1F [idasanutlin]
Summed up: as §1

Compound in test [19]: COc1cc2nc(-c3cc(F)ccc3O)nc(N[C@@H]3CNC[C@H]3C(C)(C)O)c2cc1OC
In outline: as §1

Compound in test [20]: CS(=O)(=O)CCNCc1ccc(-c2ccc3ncnc(Nc4ccc(OCc5cccc(F)c5)c(Cl)c4)c3c2)o1 [lapatinib]
In outline:
as §1

Chain of UniProt P80370 (P80370 whole entry, looked up): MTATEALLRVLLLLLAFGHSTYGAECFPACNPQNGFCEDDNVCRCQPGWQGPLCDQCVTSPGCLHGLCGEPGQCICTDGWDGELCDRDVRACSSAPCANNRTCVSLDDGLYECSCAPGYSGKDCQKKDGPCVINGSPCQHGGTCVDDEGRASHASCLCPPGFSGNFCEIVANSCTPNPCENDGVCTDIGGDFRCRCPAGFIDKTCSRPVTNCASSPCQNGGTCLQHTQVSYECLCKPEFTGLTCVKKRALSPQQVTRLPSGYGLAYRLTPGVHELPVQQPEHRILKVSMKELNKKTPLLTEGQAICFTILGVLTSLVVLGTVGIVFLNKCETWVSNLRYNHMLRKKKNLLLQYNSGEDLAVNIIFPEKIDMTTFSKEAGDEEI
Chain of UniProt Q8N612 (Q8N612 whole entry, looked up): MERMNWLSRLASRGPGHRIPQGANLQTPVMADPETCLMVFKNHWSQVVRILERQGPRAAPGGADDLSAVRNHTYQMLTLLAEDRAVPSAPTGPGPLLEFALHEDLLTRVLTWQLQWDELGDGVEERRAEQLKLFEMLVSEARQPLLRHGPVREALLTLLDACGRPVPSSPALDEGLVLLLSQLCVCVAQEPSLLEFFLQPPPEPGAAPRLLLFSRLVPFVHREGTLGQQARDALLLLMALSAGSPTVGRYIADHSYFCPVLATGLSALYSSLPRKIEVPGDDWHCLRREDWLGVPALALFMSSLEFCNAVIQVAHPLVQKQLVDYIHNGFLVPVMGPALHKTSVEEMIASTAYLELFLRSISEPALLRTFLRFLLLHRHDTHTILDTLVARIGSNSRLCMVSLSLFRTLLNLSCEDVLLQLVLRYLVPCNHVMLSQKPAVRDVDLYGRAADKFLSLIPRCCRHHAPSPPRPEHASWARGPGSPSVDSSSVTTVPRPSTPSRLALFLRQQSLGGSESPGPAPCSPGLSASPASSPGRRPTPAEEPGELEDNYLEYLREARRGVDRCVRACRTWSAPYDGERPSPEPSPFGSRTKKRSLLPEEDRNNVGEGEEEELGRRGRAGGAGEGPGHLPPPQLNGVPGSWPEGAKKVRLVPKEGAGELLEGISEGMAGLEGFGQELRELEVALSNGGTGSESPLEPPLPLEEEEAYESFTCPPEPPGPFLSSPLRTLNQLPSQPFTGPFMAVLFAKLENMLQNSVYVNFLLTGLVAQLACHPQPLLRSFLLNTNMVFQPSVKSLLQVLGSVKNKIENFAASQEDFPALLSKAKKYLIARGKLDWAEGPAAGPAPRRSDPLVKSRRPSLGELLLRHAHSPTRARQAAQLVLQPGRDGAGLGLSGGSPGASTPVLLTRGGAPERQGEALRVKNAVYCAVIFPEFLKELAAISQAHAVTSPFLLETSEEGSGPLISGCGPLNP
Chain of UniProt O15121 (O15121 whole entry, looked up): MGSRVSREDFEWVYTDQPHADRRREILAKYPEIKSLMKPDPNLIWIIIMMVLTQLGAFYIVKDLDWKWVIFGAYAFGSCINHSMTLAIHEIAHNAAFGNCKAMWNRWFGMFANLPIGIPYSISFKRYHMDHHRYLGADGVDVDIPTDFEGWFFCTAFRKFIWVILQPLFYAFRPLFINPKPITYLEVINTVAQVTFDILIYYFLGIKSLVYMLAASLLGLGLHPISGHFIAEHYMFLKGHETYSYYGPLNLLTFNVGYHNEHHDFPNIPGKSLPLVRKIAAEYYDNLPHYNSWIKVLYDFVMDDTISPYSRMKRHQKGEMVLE
Chain of UniProt Q96FC9 (Q96FC9 whole entry, looked up): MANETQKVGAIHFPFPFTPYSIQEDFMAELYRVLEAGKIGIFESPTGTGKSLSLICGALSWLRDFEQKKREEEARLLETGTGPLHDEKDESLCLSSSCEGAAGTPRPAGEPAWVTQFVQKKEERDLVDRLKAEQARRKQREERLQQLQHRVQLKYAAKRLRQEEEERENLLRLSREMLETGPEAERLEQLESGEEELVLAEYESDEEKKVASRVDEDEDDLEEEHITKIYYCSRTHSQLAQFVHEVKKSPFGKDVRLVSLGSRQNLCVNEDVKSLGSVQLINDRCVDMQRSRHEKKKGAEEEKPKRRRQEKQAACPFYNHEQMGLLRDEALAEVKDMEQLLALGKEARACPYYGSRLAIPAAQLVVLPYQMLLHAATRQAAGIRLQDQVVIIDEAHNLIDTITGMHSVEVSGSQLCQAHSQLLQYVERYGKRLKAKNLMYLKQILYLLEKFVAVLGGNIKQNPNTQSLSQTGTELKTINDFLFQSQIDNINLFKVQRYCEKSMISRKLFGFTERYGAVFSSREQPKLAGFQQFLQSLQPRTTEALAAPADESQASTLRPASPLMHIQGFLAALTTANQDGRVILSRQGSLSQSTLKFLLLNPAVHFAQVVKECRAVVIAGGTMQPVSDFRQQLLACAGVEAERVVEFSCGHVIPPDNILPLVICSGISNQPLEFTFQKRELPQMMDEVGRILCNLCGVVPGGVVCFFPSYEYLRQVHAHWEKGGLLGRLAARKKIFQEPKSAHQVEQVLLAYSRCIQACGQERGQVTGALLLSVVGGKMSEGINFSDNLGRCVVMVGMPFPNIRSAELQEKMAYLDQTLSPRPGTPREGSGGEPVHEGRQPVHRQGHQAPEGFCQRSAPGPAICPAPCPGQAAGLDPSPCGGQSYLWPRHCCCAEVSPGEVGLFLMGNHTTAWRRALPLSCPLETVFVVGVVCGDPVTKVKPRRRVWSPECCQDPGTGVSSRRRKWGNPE
Chain of UniProt Q8NDI1 (Q8NDI1 whole entry, looked up): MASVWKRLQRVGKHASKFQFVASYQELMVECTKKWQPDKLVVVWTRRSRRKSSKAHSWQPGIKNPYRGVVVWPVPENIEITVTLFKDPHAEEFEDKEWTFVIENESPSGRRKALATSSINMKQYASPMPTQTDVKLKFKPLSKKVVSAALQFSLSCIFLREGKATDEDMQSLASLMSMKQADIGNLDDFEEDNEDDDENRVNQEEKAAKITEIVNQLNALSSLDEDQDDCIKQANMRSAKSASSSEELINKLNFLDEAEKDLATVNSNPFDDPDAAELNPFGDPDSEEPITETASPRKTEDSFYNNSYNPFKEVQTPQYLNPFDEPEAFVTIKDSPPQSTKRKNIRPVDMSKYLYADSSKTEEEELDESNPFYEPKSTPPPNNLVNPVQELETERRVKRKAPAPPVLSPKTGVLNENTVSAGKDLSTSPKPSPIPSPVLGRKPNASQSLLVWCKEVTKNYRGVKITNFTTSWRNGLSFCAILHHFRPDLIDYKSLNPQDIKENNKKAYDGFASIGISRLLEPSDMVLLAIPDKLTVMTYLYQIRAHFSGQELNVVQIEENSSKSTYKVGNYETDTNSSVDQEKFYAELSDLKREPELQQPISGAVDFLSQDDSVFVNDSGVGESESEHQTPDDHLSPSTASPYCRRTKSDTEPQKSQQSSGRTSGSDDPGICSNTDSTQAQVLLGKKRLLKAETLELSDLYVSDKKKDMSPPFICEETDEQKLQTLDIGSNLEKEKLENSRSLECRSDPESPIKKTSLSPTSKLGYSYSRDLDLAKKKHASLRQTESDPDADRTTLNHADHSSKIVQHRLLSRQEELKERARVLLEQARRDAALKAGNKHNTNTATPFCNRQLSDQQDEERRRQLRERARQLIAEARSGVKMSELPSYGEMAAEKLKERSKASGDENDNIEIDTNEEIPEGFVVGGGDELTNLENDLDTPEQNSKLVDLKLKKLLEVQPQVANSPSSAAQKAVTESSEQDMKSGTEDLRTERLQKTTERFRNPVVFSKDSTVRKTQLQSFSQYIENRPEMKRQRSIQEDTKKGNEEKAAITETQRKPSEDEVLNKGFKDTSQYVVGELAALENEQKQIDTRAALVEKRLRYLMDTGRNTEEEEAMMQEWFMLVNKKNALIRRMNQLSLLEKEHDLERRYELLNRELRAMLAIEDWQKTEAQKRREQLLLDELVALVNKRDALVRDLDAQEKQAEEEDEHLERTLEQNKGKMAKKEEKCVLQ
Chain of UniProt Q8TCE6 (Q8TCE6 whole entry, looked up): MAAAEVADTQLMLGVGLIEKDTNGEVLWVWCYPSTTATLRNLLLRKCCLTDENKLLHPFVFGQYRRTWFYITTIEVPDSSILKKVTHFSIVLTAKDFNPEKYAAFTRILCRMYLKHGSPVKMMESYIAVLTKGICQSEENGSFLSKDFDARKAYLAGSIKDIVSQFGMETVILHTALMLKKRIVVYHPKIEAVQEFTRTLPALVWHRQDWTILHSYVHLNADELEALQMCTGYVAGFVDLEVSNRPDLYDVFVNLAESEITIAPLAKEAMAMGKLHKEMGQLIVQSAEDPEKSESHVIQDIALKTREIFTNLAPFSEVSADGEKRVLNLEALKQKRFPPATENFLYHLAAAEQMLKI
Chain of UniProt Q8WV16 (Q8WV16 whole entry, looked up): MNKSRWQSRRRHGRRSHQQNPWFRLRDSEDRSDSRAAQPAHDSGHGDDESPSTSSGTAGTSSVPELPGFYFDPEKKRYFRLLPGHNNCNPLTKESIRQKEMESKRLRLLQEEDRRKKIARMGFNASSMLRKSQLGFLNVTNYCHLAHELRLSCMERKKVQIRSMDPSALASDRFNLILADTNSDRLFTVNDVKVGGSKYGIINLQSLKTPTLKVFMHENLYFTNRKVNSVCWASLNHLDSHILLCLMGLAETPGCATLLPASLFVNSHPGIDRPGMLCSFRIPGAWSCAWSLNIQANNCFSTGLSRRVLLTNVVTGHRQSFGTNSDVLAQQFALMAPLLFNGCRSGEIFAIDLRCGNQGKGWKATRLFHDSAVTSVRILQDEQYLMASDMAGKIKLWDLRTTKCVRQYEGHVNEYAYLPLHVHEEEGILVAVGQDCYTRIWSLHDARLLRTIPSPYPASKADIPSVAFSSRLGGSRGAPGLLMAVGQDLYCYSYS

Consider FAM160A2 isoform 2 (UniProt Q8N612), for which the log2 fold change in test [1] is -0.082; in [2], 0.067; in test [3] it was 0.031; in test [4] it was 0.158; in test [5], 0.103; in test [6] it was -0.056. The log2 fold change in test [7] is -0.004; in test [8], 0.042; in test [9] it was -0.041; in test [10], 0.179; in test [11], 0.115; in test [12], -0.28. Further, the log2 fold change in test [13] is 0.212; in test [14], -0.003; in test [15] it was -0.192.
In the case of DCAF4 (UniProt Q8WV16), the log2 fold change in test [16] is 0.018; in [3] it was -0.076; in [4], -0.012; in [5], 0.005; in test [6] it was 0.074; in test [17] it was -0.06. Besides, the log2 fold change is 0.032 in test [8]; -0.302 in [10]; 0.07 in test [11]; -0.056 in [13]; -0.165 in test [15].
As for DHPS (UniProt M0R1T2), the results for the log2 fold change in test [16] and in [17] were -0.057 and -0.152, respectively.
For DLK1 (UniProt P80370), the log2 fold change in [1] was -0.021; in test [2], -0.095; in [7] it was -0.108; in test [8] it was -0.151; in test [9], -0.133; in [10], -0.173. Also, the values for the log2 fold change in [13] and in test [14] were -0.058 and 0.002, respectively.
On to DEGS1 (UniProt O15121), for which the log2 fold change in [16] is -0.048; in [2], 0.027; in test [18] it was 0.039; in test [3] it was 0.028; in test [19], -0.013; in test [4], -0.002. The log2 fold change was -0.018 in test [5]; -0.034 in [20]; 0 in test [6]; 0.064 in test [17]; 0.062 in test [8]; -0.047 in test [9]. Further, the log2 fold change in test [10] was -0.017; in test [11], 0.138; in test [12], -0.07; in test [13] it was -0.078.
Turning to EHBP1 (UniProt Q8NDI1), the log2 fold change in [2] was -0.02; in [18], 0.031; in test [3], 0.025; in test [5], 0.086; in test [6] it was 0.057; in [9], 0.158. The results for the log2 fold change in test [11] and in test [12] were 0.015 and 0.043, respectively.
As for DDX11 (UniProt Q96FC9), the log2 fold change in [1] is -0.069; in test [16], 0.144; in [18], -0.05; in test [3] it was 0.088; in [19] it was 0.047; in [4], -0.009. The log2 fold change in test [5] was 0.437 (active); in test [20] it was -0.045; in test [17], 0.02; in [7] it was -0.01; in test [8], -0.144; in [10] it was 0.05. For the same target, the log2 fold change in test [12] is -0.068; in test [13], 0.015; in test [14], 0.224; in [15] it was 0.012.
Consider DENND10 (UniProt Q8TCE6), for which the log2 fold change is -0.133 in test [16]; -0.017 in test [2]; 0.003 in test [18]; -0.065 in [3]; 0.114 in test [19]; 0.1 in [4]. In addition, the log2 fold change in [5] is -0.05; in test [20], -0.021; in test [17], 0.046; in [8] it was 0.298 (active); in [9] it was -0.015; in [10], 0.044. Moreover, the log2 fold change is -0.063 in test [12], 0.03 in [13] and -0.021 in test [15].
